Screening results (PubChem)
An excerpt weighted towards active compounds, which were near 4.7% of everything screened.
tim23-1 inh = growth inhibitors of tim23-1 mutant yeast, primary screen, luminescence, uHTS | AID 463212, 2010 | S. cerevisiae tim23-1 growth, BacTiter-Glo luminescence, 24 h | 330,000 compounds, 1.3% hits | inhibition, % at 20 µM;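 active = growth inhibition of the mutant yeast at or above 50%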;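 also: temperature-sensitive mutant grown at 25 °C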
tim10-1 inh = growth inhibitors of tim10-1 mutant yeast, primary screen, luminescence, uHTS | S. cerevisiae tim10-1 ts strain growth, BacTiter-Glo, 24 h | AID 463190, 2010 | 330,000 compounds, 2.2% hits | inhibition, % at 20 µM;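 active = inhibition of at least 40%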;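 also: mutant grown at 25 °C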
SKKanGAS inh = S. pyogenes SKKanGAS growth inhibitors in kanamycin, primary screen, streptokinase expression inhibitor project, SKKanGAS strain, BacTiter-Glo luminescence; 6 h; inhibition, % at 7.5 µM; 300,000 compounds, 1.3% hits; AID 1662, 2009;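 active = mean replicate score, as percent of positive control median, at least 50; inconclusive = mean below 50 but one replicate at or above 50; inactive = mean and every replicate below 50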;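 also: strain carries kanamycin resistance gene driven by streptokinase promoter and grows in 40 µg/ml kanamycin; loss of luminescence reflects streptokinase promoter inhibition or plain growth inhibition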
TIM10 inh = growth inhibitors of isogenic TIM10 control yeast, primary screen, counter-screen for tim10-1 yeast inhibitor project, luminescence, uHTS; inhibition, % at 10 µM; S. cerevisiae TIM10 strain growth, BacTiter-Glo luminescence, 24 h; 330,000 compounds, 1.4% hits;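 active = inhibition of 40% or more at the single tested concentration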;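 also: wild-type TIM10 isogenic control strain grown at permissive 25 °C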
Calb FLC = C. albicans growth inhibition with fluconazole, primary screen, CaCi-2 strain, Alamar Blue fluorescence; AID 1979, 2009; 300,000 compounds, 0.57% hits; growth inhibition, % (test concentration not listed); C. albicans CaCi-2 (fluconazole-resistant clinical isolate) + fluconazole, 48 h;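 active = growth inhibition above about 58% in most replicates, limit read from the data, passing the limit was not always enough; inconclusive = exactly half the replicates above a set limit; inactive = most replicates below a set limit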;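 also: all wells also contain fluconazole at 8 µg/ml as a sub-toxic cotreatment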
PfHsp90 set2 = growth inhibition of PfHsp90-expressing yeast, primary screen, antimalarial PfHsp90 inhibitor project, S. cerevisiae, BacTiter-Glo luminescence, single point, set 2 | 310,000 compounds, 0.32% hits | inhibition, % at 9.4 µM | BacTiter-Glo ATP, 48 h; yeast lacking PDR1 and PDR3 efflux regulators | AID 504621, 2011;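 active = every replicate shows inhibition above about 80%, whatever the replicate mean, limit read from the data; inconclusive = mean inhibition reaches the set limit but some replicate falls short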
tim10-1 confirm = growth inhibitors of tim10-1 mutant yeast, confirmation, single concentration, luminescence, S. cerevisiae; S. cerevisiae tim10-1 ts strain growth, BacTiter-Glo, 24 h; 7,400 compounds, 56% hits; inhibition, % at 20 µM; shares compounds with tim10-1 inh;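 active = inhibition of yeast growth at or above a set limit in either of two repeat tests at 20 µM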;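 also: tim10-1 mutant grown at permissive 25 °C to find synthetic lethal compounds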
tim10 confirm = growth inhibitors of wild-type TIM10 yeast, confirmation, counter-screen for tim10-1 synthetic lethality project, single concentration, luminescence, S. cerevisiae; shares compounds with TIM10 inh; S. cerevisiae tim10 strain growth, BacTiter-Glo luminescence, 24 h; inhibition, % at 10 µM; 4,600 compounds, 63% hits;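 active = inhibition of yeast growth at or above a set limit in either of two replicates at 10 µM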; also: this counterscreen used the strain with wild-type TIM10
tim23-1 confirm = tim23-1 mutant yeast growth inhibitors, confirmation, luminescence, single concentration; shares compounds with tim23-1 inh; inhibition, % at 20 µM; AID 463218, 2010; S. cerevisiae tim23-1 growth, BacTiter-Glo luminescence, 24 h; 4,400 compounds, 83% hits;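 active = inhibition above about 39% in either of two replicate wells at 20 µM, limit read from the data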;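 also: temperature-sensitive tim23-1 mutant grown at 25 °C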
Hits are given with their value; - = inactive; ? = inconclusive; . = no result shown.

SMILES | tim23-1 inh | tim10-1 inh | SKKanGAS inh | TIM10 inh | Calb FLC | PfHsp90 set2 | tim10-1 confirm | tim10 confirm | tim23-1 confirm
Oc1ccc(-c2nccc(-c3ccc(F)cc3)n2)cc1 | 62 | 52 | - | - | - | - | 54 | . | -
CCOc1ccc(N=c2scc(-c3ccccc3)n2CCO)cc1 | - | - | - | - | - | - | . | . | .
O=C(Nc1cccc(Cl)c1)c1cc(N=Nc2ccc([N+](=O)[O-])cc2Cl)ccc1O | 71 | 70 | - | - | - | - | 60 | . | 78
NC(=O)c1cc([N+](=O)[O-])ccc1NCCN1C(=O)c2ccccc2C1=O | - | - | - | - | - | . | . | . | .
CCOC(=O)c1nnc(-c2cccs2)nc1NC(C)C | 55 | 47 | - | - | - | - | 42 | . | 44
O=C(Cn1ncc2c([nH]c3ccccc32)c1=O)N1CCN(c2ccccn2)CC1 | - | - | - | - | - | - | . | . | .
Cc1cc(NC(=O)c2ccc3c(c2)C(=O)N(CC(C)C)C3=O)no1 | - | - | - | - | - | - | . | . | .
COc1cc(Nc2c3ccccc3nc3ccccc23)cc(OC)c1OC | - | 78 | - | 60 | - | - | 76 | 38 | .
CCC1CCCCN1S(=O)(=O)c1ccc(NC(=O)c2cccs2)cc1 (stereo not drawn) | 72 | 72 | - | 64 | - | - | 65 | 68 | 78
NC(=O)c1ccc[n+]([C@H]2O[C@@H](COP(=O)([O-])OP(=O)(O)OC[C@H]3O[C@@H](n4cnc5c(N)ncnc54)[C@H](O)[C@@H]3O)[C@H](O)[C@@H]2O)c1 | 70.5 | 77.8 | . | 58.5 | . | 88.0 | 75.2 | 45.0 | 78.3
N/C(=N\OC(=O)/C=C/c1ccccc1)c1cccnc1 | - | - | - | - | - | - | . | . | .
COc1ccc(-c2csc(NC(=O)c3ccc(C(C)(C)C)cc3)c2C(=O)O)cc1 | 85 | 84 | 82 | 73 | - | . | 83 | 92 | 90
COc1cc(/C=C/C(=O)c2ccccc2O)cc(OC)c1OC | 62 | 53 | - | - | - | - | 43 | . | 55
COc1ccc2noc3c2c1C(=O)c1ccccc1-3 | 69 | 61 | - | - | - | - | 71 | . | 72
Cc1cccc(-c2cc3nc4c(c(NCc5ccco5)n3n2)CCCC4)c1 | 54 | 53 | - | - | - | - | 34 | . | 56
O=C(CS(=O)c1ccc(C(F)(F)F)cc1[N+](=O)[O-])Oc1ccc(Cl)cc1 (stereo not drawn) | 70 | 47 | - | 55 | - | - | 47 | 36 | 67
N#C/C(=C/c1ccc(O)c(O)c1)C(=O)NCc1ccc(Cl)cc1 | - | - | - | - | - | - | . | . | .
COc1ccc(C)cc1NC(=O)c1cc(C2CC2)nc2c1c(C)nn2C1CCS(=O)(=O)C1 (stereo not drawn) | . | . | . | . | . | - | . | . | .
Cc1c(Cl)cccc1NC(=S)NCc1cccs1 | - | - | - | - | - | - | . | . | .
CNc1cc(C)nc(-n2nc(C)cc2C)n1 | - | - | - | - | - | - | . | . | .
CC1CC(C)(C)N2C(=O)C3(Nc4ccccc4S3)c3cccc1c32 (stereo not drawn) | 58.3 | 61.0 | - | 47.1 | - | - | 54.5 | 61.0 | 62.5
Cc1ccccc1/C(N)=N/OC(=O)c1cccs1 | 68 | 61 | - | 70 | - | - | 50 | - | 48
CCOc1ccccc1N1CCN(C(=O)c2ccncc2)CC1 | - | - | - | - | - | - | . | . | .
COc1ccc(/C=C(/C(=O)c2ccc(Cl)cc2Cl)n2cncn2)cc1 | 76 | 64 | - | 77 | - | - | 70 | 78 | 49
OC(CNCC(c1ccc(Cl)cc1Cl)c1c[nH]c2ccccc12)c1ccccc1 (stereo not drawn) | - | 54 | 80 | 59 | - | . | - | 61 | .
SMILES | tim23-1 inh | tim10-1 inh | SKKanGAS inh | TIM10 inh | Calb FLC | PfHsp90 set2 | tim10-1 confirm | tim10 confirm | tim23-1 confirm
O=[N+]([O-])c1ccc(N=Nc2ncc[nH]2)cc1 | 52 | 45 | - | 44 | - | - | - | 33 | -
COc1cccc(NC=C2C(=O)OC3(CCCCC3)OC2=O)c1 | 73.9 | 66.1 | - | 57.9 | - | - | 69.8 | 72.2 | 74.2
COc1ccc(N2CCN(C(CNC(=O)C(C)C)c3ccc4c(c3)OCO4)CC2)cc1 (stereo not drawn) | - | - | - | - | - | - | . | . | .
Nc1ccc(C(=O)C(=O)c2ccccc2)cc1 | - | - | - | - | - | - | . | . | .
C=CCn1c(O)c(/C=C2\C=NN=C2c2ccccc2)sc1=S | 51 | 43 | - | - | - | - | 35 | . | 51
CCOC(=O)CN(Cc1ccccc1)C(=O)OC(C)(C)C | - | - | - | - | - | . | . | . | .
Cc1nn2c(-c3ccccn3)ccnc2c1Cl | - | - | - | - | - | - | . | . | .
COc1ccccc1N=c1oc2cc(O)ccc2cc1C(N)=O | - | 47 | 70 | 40 | ? | 97 | 48 | 33 | .
O=C(CCl)N1c2ccccc2OCC1c1ccccc1 (stereo not drawn) | - | - | - | - | - | - | . | . | .
Cc1ccc(-c2csc(NC(=O)c3ccc(F)cc3)c2C(=O)O)cc1 | 77 | 81 | - | 82 | - | - | 82 | 94 | 88
Cc1nc(SCc2nc3ccc([N+](=O)[O-])cc3[nH]2)c2oc3ccccc3c2n1 | - | - | . | - | . | - | . | . | .
O=C(O)c1cnc(-c2ccccc2)nc1Sc1ccc(Cl)cc1Cl | 51 | 53 | ? | - | 106 | . | - | . | -
Cc1cccc(N2CCN(C(=O)Cc3ccccc3[N+](=O)[O-])CC2)c1C | - | - | - | - | - | - | . | . | .
CCC(/C=C1\Sc2ccc(OC)cc2N1CC)=C\c1sc2ccc(OC)cc2[n+]1CCCS(=O)(=O)[O-] | - | 50 | - | 45 | - | - | 43 | - | .
c1ccc(-n2cnc3cc(NCc4ccco4)ccc32)cc1 | 54 | - | - | 53 | - | . | . | 39 | 68
CCc1cccc(OCCOC(=O)CNS(=O)(=O)c2ccc(NC(C)=O)cc2)c1 | - | - | . | - | . | - | . | . | .
Cc1ccccc1OCC(=O)O/N=C(\N)Cc1ccc(Cl)cc1 | 82 | - | - | 84 | - | - | . | 79 | 60
CNC(=O)c1cnn(-c2nc(-c3ccc(OC)cc3)cs2)c1C(F)(F)F | - | - | - | - | - | - | . | . | .
